Assay results as given in PubChem BioAssay AID1259415 (National Center for Advancing Translational Sciences (NCATS), 2018).
Where “and” joins values, the source holds several entries; their conditions need not be identical. Equal values may be shown once. In all, about 410,000 compounds went through this assay and about 18,000 (4.4%) were called active. Another 7% or so got no clear call; they are omitted. The sample as a whole holds a higher share of actives than the screen did. Values without a mark were called inactive. No stated cut-off is given here; in the data, active means activity change below about -60%; inconclusive means no clear call, values can overlap the other calls; inactive means above about -39%.

Experiment: qHTS Assay for inhibitors of the human cytomegalovirus (HCMV)
Settings: HFF cells, HCMV-luciferase reporter, 72 h; at 57.5 µM; hits give low values
Outline: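 Compounds were evaluated in HFFs infected with an HCMV luciferase reporter virus (MOI 1 PFU/cell). Luciferase in lysates collected 72 h post infection served as the replication measure.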
On the % scale 0 is the no-effect control and ±100 the full control effect.

Point of comparison: CCC(CC)C(=O)N1CCc2cc(OC)c(OC)cc2C1COc1ccc(F)cc1 (configuration not stated), activity change, negative = inhibition -15.5%. Against it:
- CCCN(CCC)CCCNC(=O)Cn1ncc2c3ccccc3n(Cc3ccccc3)c2c1=O — higher, -11.9%
- Cc1ccc(-c2nnc(Nc3ccc(OCC(N)=O)cc3)c3ccccc23)cc1S(=O)(=O)NCC1CCCO1 (configuration not stated) — lower, -19.2%
- CCn1c(=O)cc(OCC(=O)Nc2cc(Cl)c(OC)cc2OC)c2ccccc21 — higher, 0.565%
- C=CCC(C(=O)c1ccccc1)[N+](C)(C)CC=C (configuration not stated) — higher, 12.4%
- Cc1nonc1C1CCCN1C(=O)c1cc(COc2cccc(C(F)(F)F)c2)on1 (configuration not stated) — higher, 10.6%
- COCC1CCCCN1C(=O)c1cc(COc2ccc(C)c(C)c2)on1 (configuration not stated) — higher, 50.2%
- O=C(Cc1csc(Nc2nc(=S)[nH]c3ccccc23)n1)NCCCN1CCN(c2cccc(Cl)c2)CC1 — higher, 2.37%
- CCC(=O)NC(NCC1CCCO1)C(Cl)(Cl)Cl (configuration not stated) — higher, -10.5%
- COCCN(CCOC)c1nc(N)c2c(N)nc3c(c2c1C#N)CC(=O)N3Cc1ccc(Cl)cc1 — higher, 30.8%
- Cc1cc(C)c(NC(=O)CSc2nc3ccncc3[nH]2)c(C)c1 — higher, -3.75%
- c1ccc(CSCCc2ccncc2)cc1 — lower, -24.8%
- COc1ccc2c(c1)C=C(C(=O)NCc1cc(Br)ccc1OC)CO2 — lower, -22.6%
- CSCC[C@H](NC(=O)N1CCn2c1nc1ccccc12)C(=O)NC1CCCCC1 — lower, -35.1%
- CSc1ccc(Cl)c(C(=O)OCC(=O)N2CCNC2=O)c1 — lower, -17%
- CN(C1CCS(=O)(=O)C1)S(=O)(=O)c1ccc2ccccc2c1 (configuration not stated) — lower, -24.3%
- CCN1CCN(C(=O)CN(C)S(=O)(=O)c2ccc3ccccc3c2)CC1 — higher, -9.61%
- O=C(Nc1c(C(=O)N2CCCCC2)cnn1-c1ccccc1)c1ccco1 — higher, 22.9%
- CC(=O)Nc1ccc2nc(SCCOc3cc(C)cc(C)c3)sc2c1 — lower, -35%
- COc1cc(C)ccc1OCCSc1nc2ccc(NC(=O)c3ccc(C)cc3)cc2s1 — higher, 24.3%

For Cc1ccccc1Cn1c2ccccc2c2cnn(CC(=O)NCc3ccco3)c(=O)c21, the activity change, negative = inhibition was -95.6% (active).
With O=C(Cn1ncc2c3ccccc3n(Cc3ccccc3)c2c1=O)NCc1ccccn1 the activity change, negative = inhibition was -12.1% and -33.7%.
In the case of COC(=O)[C@@H]1CCCN1C(=O)c1cc(COc2cccc3cccnc23)on1, the activity change, negative = inhibition is reported as -61.4% (active).
In the case of Cc1cc(C)c(SCCc2ccncc2)c(C)c1, the activity change, negative = inhibition is reported as -63.8% (active).
For Cc1ccccc1Nc1scc(-c2ccc(Br)cc2)[n+]1-c1ccccc1C, the activity change, negative = inhibition was -68.6% (active).
In the case of CC(=O)Oc1ccc(N(C(C)=O)S(=O)(=O)c2ccc3ccccc3c2)cc1Br, the activity change, negative = inhibition is reported as -69.6% (active).
In the case of O=C(Nc1ccc2nc(SCCOc3ccccc3Cl)sc2c1)c1ccco1, the activity change, negative = inhibition is reported as -70% (active).
